Measurements: PubChem BioAssay (EPA / NIEHS)
A structure can be active in one record and inactive in another. The source made the active and inactive calls. Rule for the calls: active = hit-call score of the fitted dose curve at least 0.9, where 1 is the maximum; inactive = score below 0.9.

Assay: ATG_E_Box_CIS: Attagene CIS-FACTORIAL HepG2 Assay for human Enhancer Box (E-box) (AID 2282936)
Conditions: HepG2 E-box cis-reporter transcription, actives raise or lower the signal
Experimental: ATG_CIS is a cell-based, multiplexed-readout assay that uses HepG2, a human liver cell line, with measurements taken at 24 hours after chemical dosing in a 24-well plate.ATG_E_Box_CIS is one of 52 assay component(s) measured or calculated from the ATG_CIS assay. It is designed to make measurements of mRNA induction, a form of inducible reporter, as detected with fluorescence intensity signals by Reverse transcription polymerase chain reaction (RT-PCR) and Capillary electrophoresis technology.Data from the assay component ATG_E_Box_CIS was analyzed into 1 assay endpoint. This assay endpoint, ATG_E_Box_CIS, was analyzed with bidirectional fitting relative to DMSO as the negative control and baseline of activity. Using a type of inducible reporter, measures of mRNA for gain or loss-of-signal activity can be used to understand the reporter gene at the transcription factor-level as they relate to the gene USF1. Furthermore, this assay endpoint can be referred to as a primary readout, because this assay has produced multiple assay endpoints where this one serves a reporter gene function. To generalize the intended target to other relatable targets, this assay endpoint is annotated to the dna binding intended target family, where the subfamily is basic helix-loop-helix protein.
Human liver HepG2 cells are transiently transfected with multiple reporter transcription units (MRTUs) in 6-well plates using FuGene 6 reagent (Roche; 3 ml FuGene/1 mg DNA). The MRTU constructs are regulated by a cis-regulating element (promoter). […] A major difference between the CIS and TRANS system is that in CIS activities of endogenous TFs are measured, whereas the TRANS assay evaluates changes in activities of exogenous, chimeric NR-Gal4 proteins. […] At the end of 24 hour incubation, total RNA was isolated using TriZol reagent (Invitrogen). The isolated RNA is then reverse-transcribed using oligo(dT) primer and Mo-MLV reverse transcriptase (Invitrogen) with DNAse I (Ambion) treatment for 30 min. The one-tenth of the produced cDNA was amplified by PCR using Taq DNA polymerase (Invitrogen) and two reporter sequence-specific primers. The PCR products were fluorescently labeled by primer extension with 6-arboxyfluorescein (6-FAM) 5'-labeled reporter sequence-specific primer (2 min at 95 C, 20 s at 68 C and 10 min at 72 C) and these products were digested with 5U of HpaI (New England Biolabs) for 2h at 37 C. The fragments were purified using Qiaquick PCR columns (Qiagen), analyzed on an ABI 3130xL genetic analyzer (Applied Biosystems) with peak positions identified by using a set of X-rhodamine (ROX)-labeled MapMarker1000 molecular weight standards (BioVentures). The raw capillary electrophoresis data was processed using Attagraph software (Attagene).

Structure (SMILES)	outcome	AC50
CN(C)C(=S)S	inactive	
C=CCN=C=S	inactive	
CCCCN(CCCCO)N=O	inactive	
CC1(C)[C@H](/C=C2\CCSC2=O)[C@@H]1C(=O)OCc1coc(Cc2ccccc2)c1	inactive	
CCOP(=O)(OCC)OC(=CCl)c1ccc(Cl)cc1Cl	inactive	
C1CCC(C2CCCCC2)CC1	inactive	
CNC(=O)CSP(=O)(OC)OC	inactive	
CC(C)CC(C)(c1ccc(O)cc1)c1ccc(O)cc1	inactive	
COCC(=O)N(c1c(C)cccc1C)[C@H](C)C(=O)OC	inactive	
OC[P+](CO)(CO)CO	inactive	
CCCCC(CC)COC(=O)Cl (stereo not given)	inactive	
BrCC(Br)c1ccccc1 (stereo not given)	inactive	
CCOP(=S)(OCC)SCS(=O)(=O)C(C)(C)C	inactive	
COc1ccc(N)cc1	inactive	
CCN(N=O)C(N)=O	inactive	
Cc1ccccc1OP(=O)(Oc1ccccc1C)Oc1ccccc1C	inactive	
CCCCC(CC)C(=O)Cl (stereo not given)	inactive	
Fc1cccc(Cl)c1CCl	inactive	
CCCCOP(=O)(CCCC)OCCCC	inactive	
O=[N+]([O-])c1cc([As](=O)(O)O)ccc1O	inactive	

Structure (SMILES)	outcome	AC50
C[N+](C)(C)Cc1ccccc1	inactive	
Nc1ncn[nH]1	inactive	
N#Cc1ccc(Cl)cc1	inactive	
Brc1ccc(Br)cc1	inactive	
CC1(C)COP(Oc2ccccc2)OC1	inactive	
Cl[C@H]1OCCO[C@@H]1Cl	inactive	
Cc1cc(Cl)ccc1N	inactive	
CCCCCCCCCCCCBr	inactive	
FC(F)OCC(F)(F)C(F)(F)F	inactive	
c1ccc(-c2cccc(-c3ccccc3)c2)cc1	inactive	
CCOC(=O)CCN(SN(C)C(=O)Oc1cccc2c1OC(C)(C)C2)C(C)C	inactive	
Clc1ccc(C(Cl)(Cl)Cl)cn1	inactive	
Cc1cc(Cl)ccc1OCCCC(=O)O	inactive	
O=c1oc2ccccc2c(O)c1C(CC(O)c1ccc(-c2ccc(Br)cc2)cc1)c1ccccc1 (stereo not given)	inactive	54.6 µM (active)
ClCc1ccccc1Cl	inactive	
CC(C)(C)c1cc([N+](=O)[O-])cc(C(C)(C)C)c1O	inactive	
C=CC(=O)[O][Sn]([CH2]CCC)([CH2]CCC)[CH2]CCC		0.551 µM (active)
CC(F)(F)CC(F)(F)F	inactive	
c1ccc2c(c1)Oc1ccccc1O2	inactive	
